Laboratory results published in PubChem BioAssay (Tox21).
Records with an inconclusive call do not appear. Calls of active or inactive are those of the source. Unless noted, the call rests on the fitted dose curve; in most records, active means well fitted curve in the direction sought with a large enough effect in the repeat runs; inconclusive means weak or mixed curves; inactive means no such curve, though single readings can be large; an effect the other way counts as inactive or inconclusive.

Experiments:
[1] = qHTS assay to identify small molecule antagonists of the estrogen related receptor (ERR) signaling pathway from Tox21 library - cell viability counter screen (AID 1224834); further: nearly all actives have a fitted effect of over 30% in size
Outline: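 Viability readout (CellTiter-Fluor fluorescence, 30 min at 37 C) multiplexed with the ERR assay; cells treated 17.5 h at 37 C with compounds delivered in DMSO.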

[2] = target: Luciferin 4-monooxygenase (Photinus pyralis) (UniProt P08659); assay: qHTS assay to identify small molecule inhibitors of firefly luciferase (AID 1224835); further: nearly all actives have a fitted effect of over 25% in size; further: potency means the concentration at half of the fitted maximal effect
Chain of Luciferin 4-monooxygenase (Photinus pyralis) (P08659 whole entry, looked up): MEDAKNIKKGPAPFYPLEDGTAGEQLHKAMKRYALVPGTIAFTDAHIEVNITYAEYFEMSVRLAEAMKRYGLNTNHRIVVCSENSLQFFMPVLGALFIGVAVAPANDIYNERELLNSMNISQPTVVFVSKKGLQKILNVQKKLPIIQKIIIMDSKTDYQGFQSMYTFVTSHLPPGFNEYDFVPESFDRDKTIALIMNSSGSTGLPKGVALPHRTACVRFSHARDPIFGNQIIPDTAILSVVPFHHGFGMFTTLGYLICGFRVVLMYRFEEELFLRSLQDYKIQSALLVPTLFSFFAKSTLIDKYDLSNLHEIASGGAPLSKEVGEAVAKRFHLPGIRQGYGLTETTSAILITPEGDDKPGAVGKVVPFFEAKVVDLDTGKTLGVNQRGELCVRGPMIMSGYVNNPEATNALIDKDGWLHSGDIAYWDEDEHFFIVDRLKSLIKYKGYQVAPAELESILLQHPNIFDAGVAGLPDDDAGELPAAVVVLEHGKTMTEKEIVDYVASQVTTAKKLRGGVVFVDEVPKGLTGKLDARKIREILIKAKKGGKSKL
Outline: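 Quantitative HTS format; KM concentrations of both substrates. Purified P. pyralis FLuc activity quantified from luminescence images.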

[3] = qHTS assay to identify small molecule agonists of the constitutive androstane receptor (CAR) signaling pathway - cell viability counter screen (AID 1224836); further: nearly all actives have a fitted effect of over 45% in size
Outline: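 Counter screen multiplexed with the CAR reporter readout: HepG2 cells co-transfected with hCAR and the CYP2B6-2.2kb construct receive a 15-concentration compound series and 0.75 uM PK11195 (final), then CellTiter-Fluor fluorescence is read after 23 h.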

[4] = qHTS assay to identify small molecule antagonists of the constitutive androstane receptor (CAR) signaling pathway - cell viability counter screen (AID 1224837); further: nearly all actives have a fitted effect of over 45% in size
Outline: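 Fluorescence from CellTiter-Fluor served as the viability signal. Human hepatoma HepG2 cells stably bearing hCAR and CYP2B6-2.2kb received compound plus CITCO (50 nM final) for 23 hr.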

[5] = qHTS assay to identify small molecule antagonists of the estrogen related receptor signaling pathway with the pleiotropic PPARgamma coactivator (PGC) from Tox21 10K library - cell viability counter screen (AID 1224840; active means well fitted cell-killing curve with a large enough effect in the repeat runs, not every such curve was filed as active; further: nearly all actives have a fitted effect of over 40% in size)
Outline: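 Compounds in DMSO, alongside positive and negative controls, were pinned onto PGC/ERR cells (2,000 per well). Exposure lasted 17.5 hours at 37 C, followed by a 30-minute CellTiter-Fluor incubation and fluorescence reading.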

[6] = qHTS assay to identify small molecule antagonists of the estrogen related receptor signaling pathway with the pleiotropic PPARgamma coactivator (PGC) from Tox21 10K library (AID 1224841; call rule not given here; further: actives are mostly falling curves and most rising ones were filed inactive; nearly all actives have a fitted effect of over 50% in size)
Outline: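 Compound exposure ran 18 hours at 37 C in PGC/ERR cells (2,000/well) that had first rested 6 hours in a 37 C/5% CO2 incubator. Luciferase activity was then detected with One-Glo after a 30-minute room-temperature step.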

[7] = qHTS assay to identify small molecule agonists of the estrogen related receptor signaling pathway with the pleiotropic PPARgamma coactivator (PGC) from Tox21 10K library (AID 1224842); further: nearly all actives have a fitted effect of over 15% in size
Outline: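 PGC/ERR reporter cells (NTP line) were seeded 2,000 per well, rested 6 h at 37 C/5% CO2, then pin-dosed with compounds in DMSO for 18 h at 37 C; luciferase read by One-Glo luminescence after 30 min at room temperature.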

[8] = target: Thyrotropin receptor (Homo sapiens) (UniProt P16473); assay: qHTS assay to identify small molecule agonists of the thyroid stimulating hormone receptor (TSHR) signaling pathway (AID 1224843; calls by dose curve; further: nearly all actives have a fitted effect of over 45% in size)
Chain of Thyrotropin receptor (Homo sapiens) (P16473 whole entry, looked up): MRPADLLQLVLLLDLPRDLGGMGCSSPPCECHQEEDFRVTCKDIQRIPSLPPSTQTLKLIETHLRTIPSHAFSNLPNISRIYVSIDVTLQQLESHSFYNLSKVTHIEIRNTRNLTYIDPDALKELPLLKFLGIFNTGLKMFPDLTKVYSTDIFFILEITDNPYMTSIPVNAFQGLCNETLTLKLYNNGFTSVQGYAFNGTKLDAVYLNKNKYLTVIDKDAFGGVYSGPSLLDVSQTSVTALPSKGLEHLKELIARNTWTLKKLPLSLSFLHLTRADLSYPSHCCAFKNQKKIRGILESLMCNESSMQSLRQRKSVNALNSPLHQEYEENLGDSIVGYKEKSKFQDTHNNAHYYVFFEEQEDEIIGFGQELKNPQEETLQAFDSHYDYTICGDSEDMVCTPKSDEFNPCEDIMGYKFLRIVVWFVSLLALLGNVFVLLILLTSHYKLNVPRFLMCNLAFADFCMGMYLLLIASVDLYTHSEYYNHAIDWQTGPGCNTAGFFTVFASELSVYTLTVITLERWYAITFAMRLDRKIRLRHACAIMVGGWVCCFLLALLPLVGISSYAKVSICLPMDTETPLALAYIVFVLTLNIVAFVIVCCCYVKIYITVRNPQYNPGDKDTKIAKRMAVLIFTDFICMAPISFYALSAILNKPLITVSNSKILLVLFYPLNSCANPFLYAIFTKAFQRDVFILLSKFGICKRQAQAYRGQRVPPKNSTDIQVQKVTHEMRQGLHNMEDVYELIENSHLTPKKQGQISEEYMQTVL
Outline: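 TSHR-expressing HEK293 cells (800 per well) were exposed to compounds for 30 min at room temperature. cAMP was then detected by HTRF competition with cAMP-d2 and anti-cAMP cryptate, read after 1 h at room temperature. Fifteen concentrations, triplicate.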

[9] = qHTS assay to identify small molecule agonists of H2AX (AID 1224845; active means well fitted activation curve with a large enough effect in the signal ratio in the repeat runs, not every such curve was filed as active; the % refers to the signal ratio)
Outline: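 Wild-type CHO-K1 cells plated overnight, then exposed 3 hr at 37C to compounds at 15 concentrations (0.76% DMSO). Lysed, then HTRF anti-pH2AX(S139)-cryptate/anti-H2AX-d2 detection after 24 hr at room temperature; emissions 665 and 620 nm.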

[10] = qHTS assay to identify small molecule agonists of the hypoxia (HIF-1) signaling pathway (AID 1224846; active means well fitted activation curve with a large enough effect in the signal ratio in the repeat runs, not every such curve was filed as active; the % refers to the signal ratio)
Outline: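 Measured by blue/green FRET after loading CCF4-AM: beta-lactamase expressed from a hypoxia response element in ME-180 cells. Test agents were delivered in DMSO and left 17 hrs; cells had been plated 5 hrs earlier in low-serum (0.5% dialyzed FBS) medium.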

[11] = qHTS assay to identify small molecule agonists of H2AX - cell viability counter screen (AID 1224847; calls by dose curve; further: top concentration of the series differs between compounds; nearly all actives have a fitted effect of over 30% in size)
Outline: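 We seed wild-type CHO-K1 cells overnight, treat them for 3 hr at 37C with compounds in 15-concentration series, and quantify remaining viability by CellTiter-Glo luminescence.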

[12] = qHTS assay to identify small molecule antagonists of the estrogen related receptor (ERR) signaling pathway from Tox21 library (AID 1224848); further: nearly all actives have a fitted effect of over 50% in size
Outline: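 Cells: ERR line, 2,000/well; 6 h preincubation 37 C/5% CO2. Cpd in DMSO via pin tool; 18 h, 37 C. ONE-Glo, 30 min RT, luminescence.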

[13] = qHTS assay to identify small molecule agonists of the estrogen related receptor (ERR) signaling pathway from Tox21 library (AID 1224849; calls by dose curve; further: nearly all actives have a fitted effect of over 15% in size); conditions: ERR reporter cell line, ONE-Glo luciferase, 18 h
Outline: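 We plated ERR reporter cells, waited 6 h, added compounds in DMSO by pin tool and incubated them 18 h at 37 C. ONE-Glo was then added and luminescence read after 30 min.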

[14] = qHTS RealTime-Glo MT Cell Viability Assay in HepG2 cells - 24 hour (AID 1224867); further: nearly all actives have a fitted effect of over 50% in size
Outline: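 Cell number in HepG2 cultures estimated from NanoLuc luminescence generated by metabolic reduction of a prosubstrate by living cells. The homogeneous, nonlytic format allowed repeated reads at 0, 8, 16, 24, 32 and 40 h of compound exposure.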

[15] = qHTS RealTime-Glo MT Cell Viability Assay in HEK293 cells - 32 hour (AID 1224868); further: top concentration of the series differs between compounds; nearly all actives have a fitted effect of over 50% in size
Outline: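 Homogeneous bioluminescent viability format in HEK293 cells (600 cells/well). Following 5 h at 37 C/5% CO2, 23 nL compound was pintooled; the signal was measured repeatedly during 40 h incubation.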

[16] = A CellTox Green Cytotoxicity Assay to monitor cytotoxicity in HEK293 cells - 0 hour (AID 1224869); further: nearly all actives have a fitted effect of over 50% in size; further: potency means the concentration at half of the fitted maximal effect
Outline: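 Each value comes from one timepoint of a single continuous run in which HEK293 cells with CellTox Green were exposed to compound for up to 40 h at 37 C, dye fluorescence rising with cell death.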

[17] = qHTS RealTime-Glo MT Cell Viability Assay in HepG2 cells - 40 hour (AID 1224870); further: nearly all actives have a fitted effect of over 50% in size
Outline: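 HepG2 cells mixed with RealTime-Glo MT reagents (NanoLuc plus cell-permeant prosubstrate) were seeded at 600 cells/well, incubated 5 h at 37 C/5% CO2, then pinned with compounds in DMSO; nonlytic luminescence tracked viability during 40 h treatment.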

[18] = qHTS assay to identify small molecule agonists of the hypoxia (HIF-1) signaling pathway - cell viability counter screen (AID 1224844; calls by dose curve; further: nearly all actives have a fitted effect of over 50% in size)
Outline: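 Luminescent ATP content (CellTiter-Glo, 30 min, room temperature) served as the viability measure in HRE-bla ME-180 cells exposed to compounds for 17 hrs in low-serum medium (0.5% dialyzed FBS).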

[19] = target: Nuclear receptor subfamily 1 group I member 3 (Homo sapiens) (UniProt Q14994); assay: qHTS assay to identify small molecule antagonists of the constitutive androstane receptor (CAR) signaling pathway (AID 1224838);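 further: HepG2 cells stably expressing hCAR with CYP2B6 luciferase reporter stimulated by CITCO; nearly all actives have a fitted effect of over 40% in size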
Chain of Nuclear receptor subfamily 1 group I member 3 (Homo sapiens) (Q14994 whole entry, looked up): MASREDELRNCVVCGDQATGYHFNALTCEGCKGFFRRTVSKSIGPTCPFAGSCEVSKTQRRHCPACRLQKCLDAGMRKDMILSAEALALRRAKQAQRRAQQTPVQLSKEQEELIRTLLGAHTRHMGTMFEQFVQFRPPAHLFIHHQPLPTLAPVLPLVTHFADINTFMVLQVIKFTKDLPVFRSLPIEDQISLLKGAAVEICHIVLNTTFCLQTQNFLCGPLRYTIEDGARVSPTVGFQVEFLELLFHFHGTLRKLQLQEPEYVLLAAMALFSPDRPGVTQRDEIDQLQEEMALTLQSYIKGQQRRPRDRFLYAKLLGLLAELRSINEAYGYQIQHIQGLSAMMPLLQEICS
Outline: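 Quantitative HTS in double-stable HepG2-CYP2B6-hCAR cells. After 4 h plating, cells get compound (15 concentrations) and CITCO at 50 nM final, incubate 24 h at 37 C, then ONE-Glo luminescence is read.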

[20] = target: Nuclear receptor subfamily 1 group I member 3 (Homo sapiens) (UniProt Q14994); assay: qHTS assay to identify small molecule agonists of the constitutive androstane receptor (CAR) signaling pathway (AID 1224839); further: nearly all actives have a fitted effect of over 15% in size
Outline: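 A 15-concentration quantitative screen uses HepG2 cells co-transfected stably with human CAR and CYP2B6-2.2kb reporter. Treatment lasts 24 h with 0.75 uM PK11195 final present; ONE-Glo luminescence is the signal.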
On the % scale 0 is the no-effect control and ±100 the full control effect.

Cc1c(N)cccc1C(F)(F)F
inactive: Potency [1] | Potency [2] | Potency [3] | Potency [4] | Potency [5] | Potency [6] | Potency [7] | Potency [8] | Potency [9] | Potency [10] | Potency [11] | Potency [12] | activity change, positive = activation ([13]; at 42.5 µM (top of the series)) 6.86% | Potency [14] | Potency [15] | Potency [16] | Potency [17]

C=CCn1c(=O)n(CC=C)c(=O)n(CC=C)c1=O
inactive: Potency [1] | Potency [2] | Potency [3] | Potency [4] | Potency [5] | Potency [8] | Potency [18] | Potency [9] | Potency [10] | Potency [11] | Potency [14] | Potency [15] | Potency [16]

O=[N+]([O-])c1cccc(C(F)(F)F)c1
inactive: Potency [1] | Potency [2] | Potency [3] | Potency [4] | Potency [5] | Potency [8] | Potency [18] | Potency [9] | Potency [10] | Potency [11] | Potency [14] | Potency [15] | Potency [16]

ClCCl
inactive: Potency [1] | Potency [2] | Potency [3] | Potency [4] | Potency [19] | Potency [20] | Potency [5] | Potency [18] | Potency [10] | Potency [11] | Potency [14] | Potency [15] | Potency [16]

OC[C@H]1O[C@H](O[C@H]2O[C@H](CO)[C@@H](O)[C@H](O)[C@H]2O)[C@H](O)[C@@H](O)[C@@H]1O
inactive: Potency [1] | Potency [2] | Potency [3] | Potency [4] | Potency [5] | Potency [6] | Potency [7] | Potency [8] | Potency [9] | Potency [10] | Potency [11] | Potency [12] | activity change, positive = activation ([13]; at 92.4 µM (top of the series)) 8.53% | Potency [14] | Potency [15] | Potency [16] | Potency [17]

CCCC(=O)OCCc1ccccc1
inactive: Potency [1] | Potency [3] | Potency [4] | Potency [19] | Potency [20] | Potency [5] | Potency [8] | Potency [9] | Potency [10] | Potency [11] | Potency [14]
active: Potency [2] 79.6 µM | Potency [16] 43.6 µM

CCCCOC(=O)CO
inactive: Potency [1] | Potency [2] | Potency [3] | Potency [4] | Potency [19] | Potency [20] | Potency [5] | Potency [18] | Potency [9] | Potency [10] | Potency [11] | Potency [14] | Potency [15] | Potency [16] | Potency [17]
